A selection: hits, their analogues and other compounds. The true share with any hit is near 17%.
TDP1 cell CPT = growth inhibition of DT40 Tdp1-/-;hTDP1 cells with camptothecin (screen for TDP1 inhibitors) | 420,000 compounds, 12% hits | chicken DT40 Tdp1-/-;hTDP1 cells + 20 nM CPT, ATP luminescence, 48 h | Potency, µM (top dose mostly 46.2 µM), for inactives: at the top dose activity change, negative = growth inhibition, hits mostly inhibitors; note: % is set by controls: 0 for no effect and ±100 for the full control effect; nearly all actives have a fitted effect of over 55% in size
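Cell growth measured by CellTiter-Glo luminescence after a minimum 48 h, 37 C compound exposure with 20 nM CPT in Tdp1-knockout DT40 cells stably expressing hTDP1, seeded 400/well; qHTS titration format.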
ATXN2 expr inh = reduces ATXN2 reporter expression in HEK-293 cells. Potency, µM (doses to about 57 µM), inactives show top-dose activity change, negative = inhibition, hits mostly inhibitors. AID 1745845. HEK-293 ATXN2-luciferase reporter, luminescence, 24 h. 360,000 compounds, 0.72% hits; note: % is set by controls: 0 for no effect and ±100 for the full control effect; nearly all actives have a fitted effect of over 55% in size
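ATXN2-luciferase reporter cells (luciferase flanked by upstream and downstream ATXN2 gene portions) were treated 24 h at 37 °C with compounds at up to 57 uM. SteadyGlo luminescence gave expression; GF-AFC fluorescence gave viability.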
TDP1 cell noCPT = qHTS for Inhibitors of human tyrosyl-DNA phosphodiesterase 1 (TDP1): qHTS in cells in absence of CPT | DT40 Tdp1-/- hTDP1 cells, no CPT, ATP luminescence, 48 h | Potency, µM (highest dose often 46.2 µM), for inactives: at the top dose activity change, negative = growth inhibition, hits mostly inhibitors | 420,000 compounds, 15% hits | AID 686978, 2013; note: % is set by controls: 0 for no effect and ±100 for the full control effect; nearly all actives have a fitted effect of over 55% in size
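Chicken DT40 Tdp1-/- cells stably complemented with human TDP1 were seeded at 400 cells/well with DMSO in place of 20 nM camptothecin. After compound pinning, cells grew at least 48 hr at 37 °C; viability read by CellTiter-Glo luminescence.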
TGFb inhibitor = inhibitors of TGF-b signaling | HepG2 CAGA-GFP TGF-b/SMAD3 reporter, GFP fluorescence, 18 h; TGF-beta stimulated, 500 pg/mL final | Potency, µM (series often up to 46.1 µM), inactives show at the top dose activity, negative = inhibition, hits mostly inhibitors | 410,000 compounds, 1.2% hits; note: % is set by controls: 0 for no effect and ±100 for the full control effect; nearly all actives have a fitted effect of over 65% in size
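Inhibition was scored as loss of TGF-beta-induced (500 pg/mL final, 18 hours, 37 degrees C) GFP in HEPG2 cells carrying a CAGA-GFP reporter, in DMEM with 1% FBS. Well GFP was summed per cell; Activity was normalised to unstimulated and stimulated DMSO wells, then concentration-response fitting.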
ATXN viability = cell viability loss in ATXN counter-screen | S2 cells (HEK-293 line with an ATXN2-luciferase reporter) viability, CellTiter-Fluor protease fluorescence, 24 h | Potency, µM (titrated, usually from 56.7 µM), usual class: cytotoxic | 400,000 compounds, 0.49% hits; note: nearly all actives have a fitted effect of over 40% in size
HepG2 viability = counter-screen for TGF-b inhibitors: cytotoxicity in HepG2 cells; Potency, µM (top dose mostly 46.1 µM), inactives show top-dose activity change, negative = cytotoxicity, most hits filed as cytotoxic; 410,000 compounds, 0.76% hits; HepG2 CAGA-GFP viability, ATP luminescence, 18 h
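HepG2 CAGA-GFP cells (1000/well, DMEM with 1% FBS) received compound, then TGF-beta at 500 pg/mL final, and were incubated 18 hours at 37 degrees C. Viability was read by CellTiter-Glo luminescence. Media-only wells were set as complete cell-killing and DMSO as no toxicity.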
* marks the source's active call; other numbers are inactive results. Calls come from the whole dose curve; as a rule, active = well fitted curve in the direction sought with a large enough effect; inconclusive = small, poorly fitted or top-dose-only effect, or another doubt; inactive = no such curve, though single readings can be large; an effect the other way counts as inactive or inconclusive. Potency is the fitted concentration of half-maximal effect.

For Cc1ccc(-n2nnnc2-c2cnn(-c3ccc(F)cc3)c2C(F)(F)F)cc1 the results were TDP1 cell CPT 13µM*, ATXN2 expr inh -16.4%, TDP1 cell noCPT inconclusive, TGFb inhibitor -0.4%, ATXN viability inconclusive and HepG2 viability -30.2%.
Cc1nc2ccc(NC(=O)c3cc([N+](=O)[O-])cc([N+](=O)[O-])c3Cl)cc2s1 was read as TDP1 cell CPT 5.17µM*, ATXN2 expr inh -36.8%, TDP1 cell noCPT 6.51µM*, TGFb inhibitor inconclusive, ATXN viability inconclusive and HepG2 viability -10.5%.
`COc1cccc(NC(=O)Cn2cnc3c(nc4n3CCCCC4)c2=O)c1` gave TDP1 cell CPT -18.0%, ATXN2 expr inh 5.6%, TDP1 cell noCPT -6.4%, TGFb inhibitor -3.0%, ATXN viability inconclusive and HepG2 viability -7.6%.
CCOc1ccccc1CNC(=O)CCCn1nc(C)c2sc3ccccc3c2c1=O was read as TDP1 cell CPT -20.9%, TDP1 cell noCPT inconclusive, TGFb inhibitor 33.6% and HepG2 viability 1.8%.
Screening O=C(Cn1c2ccccc2c(=O)c2ccccc21)N/N=C/c1ccc(N2CCCC2)c([N+](=O)[O-])c1 returned TDP1 cell CPT 18.4µM*, ATXN2 expr inh 31.6µM*, TDP1 cell noCPT inconclusive, TGFb inhibitor -21.0% and HepG2 viability -50.2%.
CC1CCN(C(=O)Cn2cc(SCC(=O)NCc3ccc(F)cc3)c3ccccc32)CC1 was read as TDP1 cell CPT inconclusive, TDP1 cell noCPT 20.6µM*, TGFb inhibitor inconclusive and HepG2 viability -7.3%.
`O=C(C1=C[C@H](c2coc3ccccc3c2=O)C[C@H](OCc2ccc(CO)cc2)O1)N1CCN(Cc2ccc3c(c2)OCO3)CC1` gave TDP1 cell CPT 7.31µM*, ATXN2 expr inh -24.0%, TDP1 cell noCPT 7.31µM*, TGFb inhibitor -4.2%, ATXN viability inactive and HepG2 viability -5.9%.
`Cc1ccc(CNC(=O)/C=C/c2cccs2)cc1` gave TDP1 cell CPT 1.3%, ATXN2 expr inh -1.3%, TDP1 cell noCPT 9.9%, TGFb inhibitor -23.0%, ATXN viability inactive and HepG2 viability -6.0%.
Screening COc1cc(OC)nc(Nc2nc(C(N)CCc3ccccc3)cs2)n1 (centres undefined) returned TDP1 cell CPT 25.9µM*, ATXN2 expr inh inconclusive, TDP1 cell noCPT inconclusive, TGFb inhibitor inconclusive, ATXN viability inconclusive and HepG2 viability -97.2%.
For Cc1ccc(N/N=C(\Cc2nc3ccccc3[nH]2)c2ccccc2)cc1 the results were TDP1 cell CPT 0.82µM*, ATXN2 expr inh 30.1%, TDP1 cell noCPT 0.651µM*, TGFb inhibitor inconclusive, ATXN viability inconclusive and HepG2 viability -0.6%.
COCCNc1nc(CSc2ccccc2)nc2sc(C)c(C)c12 was read as TDP1 cell CPT inconclusive, ATXN2 expr inh -17.8%, TDP1 cell noCPT inconclusive, TGFb inhibitor -19.3%, ATXN viability inactive and HepG2 viability -19.4%.
`Cc1cc(Nc2ccc(O)cc2)n2c(nc3ccccc32)c1C#N` gave TDP1 cell CPT -2.0%, ATXN2 expr inh -13.7%, TDP1 cell noCPT -3.4%, TGFb inhibitor 14.2%, ATXN viability inconclusive and HepG2 viability -13.8%.
For Cc1ccc(NS(=O)(=O)c2cc(NC(=O)c3ccc4c(c3)NC(=O)CS4)ccc2C)c(C)c1 the results were TDP1 cell CPT inconclusive, ATXN2 expr inh inconclusive, TDP1 cell noCPT inconclusive, TGFb inhibitor inconclusive, ATXN viability inconclusive and HepG2 viability -2.9%.
Screening O=C(COc1ncnc2c(Cl)cc(Cl)cc12)NCCC1=CCCCC1 returned TDP1 cell CPT 0.2%, ATXN2 expr inh 0.1%, TDP1 cell noCPT -16.2%, TGFb inhibitor -17.8%, ATXN viability inactive and HepG2 viability -4.7%.

Source: PubChem BioAssay (National Center for Advancing Translational Sciences (NCATS))
